ELG1 DNA repair – qHTS screen for small molecules that inhibit ELG1-dependent DNA repair in human embryonic kidney (HEK293T) cells expressing luciferase-tagged ELG1 | HEK293T ELG1-luciferase reporter, luminescence, 16 h; DNA damage induced by 5-fluorouridine | Potency, µM (doses to about 46.1 µM), without a hit: at the top dose activity change, negative = inhibition, usual class: inhibitors | 2.3% of 330,000 active | AID 504467, 2011; also: nearly all actives have a fitted effect of over 55% in size
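5-Fluorouridine DNA damage + compound/DMSO, 2,000 cells/well, 16 h, 37 °C/5% CO2. ONE-Glo, 30 min RT, luminescence. Readout = decrease in reporter signal.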
TDP1 cell CPT – qHTS for Inhibitors of human tyrosyl-DNA phosphodiesterase 1 (TDP1): qHTS in cells in presence of CPT. chicken DT40 Tdp1-/-;hTDP1 cells + 20 nM CPT, ATP luminescence, 48 h. Potency, µM (top dose mostly 46.2 µM), inactives show top-dose activity change, negative = growth inhibition, usual class: inhibitors. 12% of 420,000 active. AID 686979, 2013; also: nearly all actives have a fitted effect of over 55% in size
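Chicken DT40 Tdp1-/- cells complemented with human TDP1, 400 cells/well, exposed to compounds plus 20 nM camptothecin for at least 48 h at 37 C; viability read as ATP content by CellTiter-Glo luminescence.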
RORg inh – qHTS for inhibitors of ROR gamma transcriptional activity; Nuclear receptor ROR-gamma (Mus musculus), P51450; Drosophila S2 Gal4-RORgamma UAS-luciferase reporter, 20 h; Potency, µM (titrated, usually from 53.6 µM), for inactives: top-dose activity change, negative = inhibition, most hits filed as inhibitors; 5.4% of 310,000 active; AID 2551, 2010; also: nearly all actives have a fitted effect of over 60% in size
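ROR gamma transcriptional activity was tracked as Gal4-UAS luciferase output in stably transfected Drosophila Schneider cells, with compound added 1 hr before 700 uM copper sulfate induction and a 20 hr ambient-temperature incubation.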
Gal4-VP16 FLuc – VP16 counterscreen qHTS for inhibitors of ROR gamma transcriptional activity. Drosophila S2 Gal4-VP16 UAS-luciferase, luminescence, 20 h. Potency, µM (titrated, usually from 53.6 µM), without a hit: at the highest dose activity, negative = inhibition, most hits filed as inhibitors. 3.5% of 310,000 active. AID 2546, 2010;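 also: Gal4-VP16 expression switched on by copper sulfate through the metallothionein promoter; nearly all actives have a fitted effect of over 50% in size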
ALOX12 inh – Primary qHTS assay for inhibitors of human arachidonate 12S-lipoxygenase (ALOX12): Round 2; 1.1% of 580,000 active; purified 12hLO, xylenol orange hydroperoxide absorbance; Polyunsaturated fatty acid lipoxygenase ALOX12 (Homo sapiens), P18054; Potency, µM (highest dose often 108 µM), inactives show at the top dose activity change, negative = inhibition, usual class: inhibitors
Target sequence (P18054 whole entry, looked up): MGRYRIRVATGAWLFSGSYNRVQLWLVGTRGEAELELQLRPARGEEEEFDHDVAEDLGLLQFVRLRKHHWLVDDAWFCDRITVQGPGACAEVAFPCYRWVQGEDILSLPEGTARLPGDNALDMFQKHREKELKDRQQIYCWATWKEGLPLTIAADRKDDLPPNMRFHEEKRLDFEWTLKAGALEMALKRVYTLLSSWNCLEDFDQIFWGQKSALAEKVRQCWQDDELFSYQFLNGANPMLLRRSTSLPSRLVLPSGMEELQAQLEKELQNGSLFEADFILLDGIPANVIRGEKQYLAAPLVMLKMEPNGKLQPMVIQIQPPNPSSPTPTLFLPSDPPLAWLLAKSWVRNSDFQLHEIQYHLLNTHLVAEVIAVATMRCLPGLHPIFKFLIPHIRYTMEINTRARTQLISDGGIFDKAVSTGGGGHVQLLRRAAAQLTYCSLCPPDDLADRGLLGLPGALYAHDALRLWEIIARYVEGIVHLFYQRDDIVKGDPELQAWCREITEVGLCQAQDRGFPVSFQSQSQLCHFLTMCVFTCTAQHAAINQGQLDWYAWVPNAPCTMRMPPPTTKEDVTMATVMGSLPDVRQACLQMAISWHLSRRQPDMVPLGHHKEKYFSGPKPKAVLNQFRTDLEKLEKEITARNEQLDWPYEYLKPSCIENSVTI
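Hydroperoxide product was detected by ferrous iron/xylenol orange as the 573 to 405 nm absorbance ratio. Arachidonic acid at 40 uM (final) was turned over for 30 min at room temperature by 150 nM human 12hLO, pH 7.0 Hepes buffer, after 15 min compound preincubation.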
DT40 TDP1 no CPT – qHTS for Inhibitors of human tyrosyl-DNA phosphodiesterase 1 (TDP1): qHTS in cells in absence of CPT | DT40 Tdp1-/- hTDP1 cells, no CPT, ATP luminescence, 48 h | Potency, µM (doses to about 46.2 µM), inactives show at the highest dose activity change, negative = growth inhibition, hits mostly inhibitors | 15% of 420,000 active | AID 686978, 2013; also: nearly all actives have a fitted effect of over 55% in size
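Cells were dispensed at 400 per well, compounds added by pin tool, plates incubated ≥48 hr at 37 °C, then CellTiter-Glo added for 30 min at room temperature before luminescence reading. Line: DT40 Tdp1-/- complemented with hTDP1; camptothecin omitted.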
* marks the source's active call; other numbers are inactive results; ? = inconclusive; . = no result shown; [ ] = another dose, or the depositor's remark. An excerpt weighted towards active compounds, which were near 15% of everything screened. Calls follow the shape of the dose curve; as a rule, active = well fitted curve in the direction sought with a large enough effect; inconclusive = small, poorly fitted or top-dose-only effect, or another doubt; inactive = no such curve, though single readings can be large; an effect the other way counts as inactive or inconclusive. % is scaled to controls: 0 for no effect and ±100 for the full control effect; potency is read from the fitted curve at half-maximal effect.

SMILES	ELG1 DNA repair	TDP1 cell CPT	RORg inh	Gal4-VP16 FLuc	ALOX12 inh	DT40 TDP1 no CPT
COCCc1noc(-c2ccccc2OC2CN(C(=O)c3ccc(C)nc3)C2)n1	.	.	.	.	31%	.
COc1ccc(C(=O)NNC(=O)c2ccc3ccccc3n2)cc1	?	16µM*	.	.	8%	4.1µM*
CCn1ncc(C(=O)N2C[C@@H](COC)[C@H](c3nc(C4CC4)no3)C2)c1C	.	.	.	.	-1%	.
C=Cn1cc[n+](CC(=O)c2ccc(-c3ccccc3)cc2)c1	-24%	3.3µM*	29%	-12%	13%	2.3µM*
O=C(NCc1ccnc(N2CCCC2)c1)c1ccc(Cl)c(S(=O)(=O)N2CCCCCC2)c1	.	.	.	.	20%	.
COc1cc(-c2n[nH]c(=S)n2-c2ccc(C)cc2)cc(OC)c1OC	?	16µM*	15%	0%	?	-17%
Cc1c(-c2ccc(Br)cc2)c(=O)oc2ccc(OC(=O)N3CCOCC3)cc12	.	?	.	.	2%	?
C#CCN(CCC(=O)NC(N)=O)Cc1ccc(C)cc1	.	.	.	.	-17%	.
N#Cc1ccc(C(=O)/C=C/c2ccsc2)cc1	.	.	.	.	3%	.
O=C(Nc1cccc(F)c1)c1cnc2c(c1)N(C(=O)Cc1cccc(C(F)(F)F)c1)CCC2	.	.	.	.	17%	.
Cc1cc(C)c2nc(C)cc(Nc3ccc(C(=O)N(C)C)cc3)c2c1	-25%	18%	2%	-7%	.	-10%
COc1ccc(/C=N/NC(=O)c2cc(-c3ccc4c(c3)OCO4)n[nH]2)cc1OC	15µM*	18µM*	-21%	-8%	-21%	12µM*
OC(CN1C2=NCCCN2c2ccccc21)c1ccc(Cl)cc1 (configuration not stated)	3%	?	-1%	-9%	-8%	18µM*
CC(=O)c1c(Cl)nc2ccccc2c1-c1ccccc1	.	.	.	.	-45%	.
CCOc1ccccc1NC(=O)C(C)Sc1cc(-c2ccccc2)nc(C)n1 (configuration not stated)	.	15µM*	.	.	0%	16µM*
CCCCC1(O)CC(C(F)(F)F)=NN1C(=O)COc1ccccc1 (configuration not stated)	?	?	-35%	-9%	3%	?
CCCCCCCCCCOC(=O)Cn1c(COc2cccc(C)c2)[n+](C)c2ccccc21	-3%	7.3µM*	-85%	11µM*	?	4.6µM*
CN(CC(=O)Nc1cccc(F)c1)C(=O)C1CC(=O)N(Cc2ccco2)C1 (configuration not stated)	0%	-1%	.	.	10%	-19%
Cc1cccc(C(C)(C)C)c1OCCCCN1CCCC1	?	?	-20%	15%	?	23µM*
COc1ccc(OC)c(S(=O)(=O)N2CCCC2C(=O)N2CCc3ccccc3C2)c1 (configuration not stated)	-8%	15µM*	-23%	8%	-3%	23µM*
O=C(Cc1ccc(F)cc1)N1CCC(c2nn(-c3ccc(Cl)cc3)c(=O)[nH]2)CC1	.	.	.	.	28µM*	.
N#CC(=C(O)c1ccc(Cl)cc1Cl)c1nc2cc(Cl)ccc2c(=O)[nH]1	.	.	.	.	22µM*	.
